Assay results from PubChem BioAssay (NCATS).
Several values for one entry are separate records, joined by “and”; a condition that tells them apart may be missing. Equal values may be shown once. Results filed as inconclusive are left out. The source holds several records for some structures; these can differ, active in one and inactive in another. Activity calls are given as the source filed them. The call rests on the fitted dose curve; in most records, active means well fitted inhibition curve with a large enough effect; inconclusive means small, poorly fitted or top-dose-only effect; inactive means flat fitted curve, though single readings scatter.

Experiments:
P93_24 = experiment: qHTS profiling for inhibitors of Plasmodium falciparum proliferation (AID 504749); further: potency means the concentration at half of the fitted maximal effect; conditions: P. falciparum in erythrocytes, SYBR Green DNA, 72 h; series mostly up to 28.7 µM
Outline: (§1)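 Parasite proliferation within erythrocytes, 72 h exposure. Endpoint: SYBR Green I fluorescence after overnight lysis at room temperature. Controls: 0.29 uM artemisinin, DMSO.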

P94_40 = experiment: as above; conditions: P. falciparum in erythrocytes, SYBR Green DNA, 72 h; series mostly up to 28.7 µM
Outline: as §1

PAD = experiment: as above; conditions: P. falciparum in erythrocytes, SYBR Green DNA, 72 h; series mostly up to 28.7 µM
Outline: as §1

PC15 = experiment: as above; conditions: P. falciparum in erythrocytes, SYBR Green DNA, 72 h; series mostly up to 28.7 µM
Outline: as §1

PC26 = experiment: as above; conditions: P. falciparum in erythrocytes, SYBR Green DNA, 72 h; series mostly up to 28.7 µM
Outline: as §1

PC49 = experiment: as above; conditions: P. falciparum in erythrocytes, SYBR Green DNA, 72 h; series mostly up to 28.7 µM
Outline: as §1

TAB109 = experiment: as above; conditions: P. falciparum in erythrocytes, SYBR Green DNA, 72 h; series mostly up to 28.7 µM
Outline: as §1

TAB113 = experiment: as above; conditions: P. falciparum in erythrocytes, SYBR Green DNA, 72 h; series mostly up to 28.7 µM
Outline: as §1

TAB165 = experiment: as above; conditions: P. falciparum in erythrocytes, SYBR Green DNA, 72 h; series mostly up to 28.7 µM
Outline: as §1

W2 = experiment: as above; conditions: P. falciparum in erythrocytes, SYBR Green DNA, 72 h; series mostly up to 28.7 µM
Outline: as §1

CRL-7250 = normal cell line; experiment: Cytotoxic Profiling of Annotated Libraries Using Quantitative High-Throughput Screening (AID 1296008); conditions: Five cell lines viability, CellTiter-Glo ATP luminescence, 48-72 h; max response: active compounds read low; further: potency means the concentration at half of the fitted maximal effect; on max response: on the % scale 0 is the no-effect control and ±100 the full control effect
Outline: (§2)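 Compounds were pin-transferred onto cells and incubated 48 or 72 hr at 37 degree Celsius, 95% humidity. CellTiter-Glo was added, plates sat 10 min at room temperature, then ATP-coupled luminescence was imaged as the viability read-out.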

HaCat [1] = experiment: as above; conditions: Five cell lines viability, CellTiter-Glo ATP luminescence, 48-72 h; max response: active compounds read low
Outline: as §2

KB-3-1 = experiment: as above; conditions: Five cell lines viability, CellTiter-Glo ATP luminescence, 48-72 h; max response: active compounds read low
Outline: as §2

HACAT [2] = experiment: qHTS assay to identify novel small-molecules to repurpose for Merkel cell carcinoma treatment (AID 1296009); conditions: MCC and control cell lines, CellTiter-Glo viability, 72 h; at 44.8 µM (top of the series) unless noted
Outline: (§3)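 qHTS format: cells treated with library compounds in DMSO across 8 (NPC) or 11 (MIPE) concentrations. Readout after 72 hr at 37 degree celsius was CellTiter-Glo luminescence.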

MCC-13 = experiment: as above; conditions: MCC and control cell lines, CellTiter-Glo viability, 72 h; series mostly up to 46 µM
Outline: as §3

SC27B = experiment: qHTS profiling for inhibitors of Plasmodium falciparum proliferation (AID 504749); further: potency means the concentration at half of the fitted maximal effect; conditions: P. falciparum in erythrocytes, SYBR Green DNA, 72 h; series mostly up to 28.7 µM
Outline: as §1

NIH3T3 = experiment: Cytotoxic Profiling of Annotated Libraries Using Quantitative High-Throughput Screening (AID 1296008); conditions: Five cell lines viability, CellTiter-Glo ATP luminescence, 48-72 h; max response: active compounds read low; further: potency means the concentration at half of the fitted maximal effect; on max response: on the % scale 0 is the no-effect control and ±100 the full control effect
Outline: as §2

HEK293T = experiment: qHTS assay to identify novel small-molecules to repurpose for Merkel cell carcinoma treatment (AID 1296009); conditions: MCC and control cell lines, CellTiter-Glo viability, 72 h; at 44.8 µM (top of the series) unless noted
Outline: as §3

MCC-26 = experiment: as above; conditions: MCC and control cell lines, CellTiter-Glo viability, 72 h; series mostly up to 46 µM
Outline: as §3

HEK293 = experiment: Cytotoxic Profiling of Annotated Libraries Using Quantitative High-Throughput Screening (AID 1296008); conditions: Five cell lines viability, CellTiter-Glo ATP luminescence, 48-72 h; max response: active compounds read low; further: potency means the concentration at half of the fitted maximal effect; on max response: on the % scale 0 is the no-effect control and ±100 the full control effect
Outline: as §2
Further: nearly all actives have a fitted effect of over 60% in size.

CNCC[C@H](Oc1cccc2ccccc12)c1cccs1
active: Potency (P93_24) 3.16 µM | Potency (P94_40) 10 µM | Potency (PAD) 11.2 µM | Potency (PC15) 5.01 µM | Potency (PC26) 8.49 µM | Potency (PC49) 4.47 µM | Potency (TAB109) 7.08 µM | Potency (TAB113) 8.91 µM | Potency (TAB165) 12.6 µM | Potency (W2) 1.9 µM
inactive: max response (CRL-7250) -21.6% | outcome (CRL-7250) | outcome (HaCat [1]) | max response (KB-3-1) -19.6% and -13.2% | outcome (HACAT [2]) | Potency (MCC-13)

CC(C)(Sc1cc(C(C)(C)C)c(O)c(C(C)(C)C)c1)Sc1cc(C(C)(C)C)c(O)c(C(C)(C)C)c1
inactive: Potency (P93_24) | Potency (P94_40) | Potency (PAD) | Potency (PC15) | Potency (PC26) | Potency (PC49) | Potency (SC27B) | Potency (TAB109) | Potency (TAB113) | Potency (TAB165) | max response (CRL-7250) -4.36% | outcome (CRL-7250) | max response (HaCat [1]) 0.994% | outcome (HaCat [1]) | max response (KB-3-1) -10.8% and 4.75% | max response (NIH3T3) 1.18% | outcome (NIH3T3) | outcome (HACAT [2]) | outcome (HEK293T) | Potency (MCC-13) | Potency (MCC-26)
active: Potency (W2) 4.05 µM

CCc1cc(C(N)=S)ccn1
inactive: Potency (P93_24) | Potency (P94_40) | Potency (PAD) | Potency (PC15) | Potency (PC26) | Potency (PC49) | Potency (SC27B) | Potency (TAB109) | Potency (TAB113) | Potency (TAB165) | Potency (W2) | max response (CRL-7250) -4.32% and -3.13% | max response (HEK293) -11.8% | outcome (HEK293) | max response (HaCat [1]) -10.8% | outcome (HaCat [1]) | max response (KB-3-1) -6.3% and 8.73% | max response (NIH3T3) -2.49% | outcome (NIH3T3) | outcome (HACAT [2]) | outcome (HEK293T) | Potency (MCC-13) | Potency (MCC-26)

Cc1cccc(Nc2ccncc2S(=O)(=O)NC(=O)NC(C)C)c1
inactive: Potency (P93_24) | Potency (P94_40) | Potency (PAD) | Potency (PC15) | Potency (PC26) | Potency (PC49) | Potency (SC27B) | Potency (TAB109) | Potency (TAB113) | Potency (TAB165) | Potency (W2) | max response (CRL-7250) -14.3% | outcome (CRL-7250) | max response (HaCat [1]) -0.391% | outcome (HaCat [1]) | max response (KB-3-1) -4.26% and -4.09% | max response (NIH3T3) 4.21% and -1.03% | outcome (HACAT [2]) | Potency (MCC-13)

COc1cnc(NS(=O)(=O)c2ccc(N)cc2)nc1
inactive: Potency (P94_40) | Potency (PAD) | Potency (PC15) | Potency (PC26) | Potency (PC49) | Potency (SC27B) | Potency (TAB109) | Potency (TAB113) | Potency (TAB165) | Potency (W2) | max response (CRL-7250) -6.42% and -4.75% | outcome (HEK293) | max response (HaCat [1]) -7.96% | outcome (HaCat [1]) | max response (KB-3-1) 12.3% | outcome (KB-3-1) | max response (NIH3T3) -3.77% and 1.75% | outcome (HACAT [2]) | outcome (HEK293T) | Potency (MCC-13) | Potency (MCC-26)

C#CCN[C@@H]1CCc2ccccc21
inactive: Potency (P93_24) | Potency (P94_40) | Potency (PAD) | Potency (PC15) | Potency (PC26) | Potency (PC49) | Potency (SC27B) | Potency (TAB109) | Potency (TAB113) | Potency (TAB165) | Potency (W2) | max response (CRL-7250) -10.3% and 4.11% | max response (HEK293) -23.7% | outcome (HEK293) | max response (HaCat [1]) 0.653% | max response (KB-3-1) -4.71% | max response (NIH3T3) 1.77% | outcome (NIH3T3) | outcome (HEK293T) | Potency (MCC-13) | Potency (MCC-26)

COCCCOc1cc(C[C@@H](C[C@H](N)[C@@H](O)C[C@H](C(=O)NCC(C)(C)C(N)=O)C(C)C)C(C)C)ccc1OC
inactive: max response (CRL-7250) -2.04% | outcome (HEK293) | max response (HaCat [1]) 0.78% | outcome (HaCat [1]) | max response (KB-3-1) -10.1% and 2.39% | max response (NIH3T3) -0.804% | outcome (NIH3T3) | outcome (HACAT [2]) | outcome (HEK293T) | Potency (MCC-13) | Potency (MCC-26)

C[C@@H](CN1CC(=O)NC(=O)C1)N1CC(=O)NC(=O)C1
inactive: max response (CRL-7250) 0.572% | max response (HaCat [1]) -7.01% | max response (KB-3-1) 7.8% | Potency (MCC-13) | Potency (MCC-26)
active: Potency (CRL-7250) 0.148 µM | Potency (HaCat [1]) 23.5 µM | Potency (NIH3T3) 0.187 µM

Cc1ccnc2c1NC(=O)c1cccnc1N2C1CC1
inactive: Potency (P93_24) | Potency (P94_40) | Potency (PAD) | Potency (PC15) | Potency (PC26) | Potency (PC49) | Potency (SC27B) | Potency (TAB109) | Potency (TAB113) | Potency (TAB165) | Potency (W2) | outcome (CRL-7250) | max response (HEK293) -12% and -5.59% | max response (HaCat [1]) -1.71% | outcome (HaCat [1]) | max response (KB-3-1) 17.8% | outcome (KB-3-1) | max response (NIH3T3) -5.8% and 2.37% | outcome (HACAT [2]) | Potency (MCC-13) | Potency (MCC-26)

O=S(=O)(c1cccc2cnccc12)N1CCCNCC1
inactive: outcome (CRL-7250) | max response (HEK293) -25.6% | outcome (HEK293) | outcome (HaCat [1]) | max response (KB-3-1) -15.9% | outcome (KB-3-1) | max response (NIH3T3) 0.496% and -3.33% | outcome (HACAT [2]) | outcome (HEK293T) | Potency (MCC-13) | Potency (MCC-26)
